Experimental data reported in article PMC12864922, “TDP-43 directly inhibits mRNA accumulation in neurites through modulation of mRNA stability”.
Over roughly 9,900 sequences, “r (bound/input frequency ratio)” has its median near 0.7; the highest 2% begin near 6.5. The list comes from a sample in which the highest values are over-represented; it also holds similar and randomly drawn sequences.

B1: ENSMUSG00000061578.1454|Ksr2 (ssRNA)
RNA: GGGAGUUCUACAGUCCGACGAUCGCUUCGAUAUCCGCAUGCUAGGGUAAAUGAAUGGAUAGGUAUGUGAAUGAAUGGAUGAUGGAUGAAUGGAUGGGUAGGUGGGUAGAUAGGUAUAUGAAUGAAUGGAUGAAUGGAUGGGUGAAUGGAUGGAUAGGUAUGUGAAUAAAUGGAUGGAUGGAUGGAUUGAUUUGUGAAUGAAUGGAUGAAUGGAUGGGUAGGUGGGUGGAUGCAUAGGCAAGUAGAUGAAUGAAUAUGUGGGUAGAAGGGUGAGUGGGUGGAUGAAUGGAUGGAUAGGUUGGUACUCUUGCGGUCGCACUAGUGUGGAAUUCUCGGGUGUCAAGG
B2: ENSMUSG00000061578.1443|Ksr2 (ssRNA)
RNA: GGGAGUUCUACAGUCCGACGAUCGCUUCGAUAUCCGCAUGCUAGCAAGUAGGAUGGAUGGAUGAGUGAGUGGAUAGGUAGGUAUAUAAAUGGAUGGAUGGGUGAUGGAUGGGUAAAUGAAUGGAUAGGUAUGUGAAUGAAUGGAUGAUGGAUGAAUGGAUGGGUAGGUGGGUAGAUAGGUAUAUGAAUGAAUGGAUGAAUGGAUGGGUGAAUGGAUGGAUAGGUAUGUGAAUAAAUGGAUGGAUGGAUGGAUUGAUUUGUGAAUGAAUGGAUGAAUGGAUGGGUAGGUGGGUGGAUGCAUAGGCUCUUGCGGUCGCACUAGUGUGGAAUUCUCGGGUGUCAAGG
B3: ENSMUSG00000061578.1449|Ksr2 (ssRNA)
RNA: GGGAGUUCUACAGUCCGACGAUCGCUUCGAUAUCCGCAUGCUAGGUAUAUAAAUGGAUGGAUGGGUGAUGGAUGGGUAAAUGAAUGGAUAGGUAUGUGAAUGAAUGGAUGAUGGAUGAAUGGAUGGGUAGGUGGGUAGAUAGGUAUAUGAAUGAAUGGAUGAAUGGAUGGGUGAAUGGAUGGAUAGGUAUGUGAAUAAAUGGAUGGAUGGAUGGAUUGAUUUGUGAAUGAAUGGAUGAAUGGAUGGGUAGGUGGGUGGAUGCAUAGGCAAGUAGAUGAAUGAAUAUGUGGGUAGAAGGGUGAGCUCUUGCGGUCGCACUAGUGUGGAAUUCUCGGGUGUCAAGG
B4: ENSMUSG00000090935.713|Synj2bp (ssRNA)
RNA: GGGAGUUCUACAGUCCGACGAUCGCUUCGAUAUCCGCAUGCUAAAGUCCAGAGCUCUGCUCUCUGAGCAUCUGCCCCAGAUACAGAGGCAGAGUAUGAAGUGGAACAUUGUUUUAUUCCUAGGUGCUCAGGACAGACUGAUCAACCUCCAGUAACAUAUGUGGUUAGUAAGUGCUUCAGCUUGUGUAGCCAUUAAUAACCAAGUCAUAGGAUUGUGAAUCUAAAAUACUCCUGGGUAAAAUUUGUAUUAGAAUGGAAAAAAAAAUGAGGGUCAGAAAGGUGAGCUAACUUCAAGUUAGAUACUCUCUUGCGGUCGCACUAGUGUGGAAUUCUCGGGUGUCAAGG
B5: ENSMUSG00000031028.411|Tub (ssRNA)
RNA: GGGAGUUCUACAGUCCGACGAUCGCUUCGAUAUCCGCAUGCUACUUACCCCUCAUCCCCUCUUCUUUUUGGUCCUUGGCUGGGUAGCAAAUUGGUGAGAAGAGCAGCCUAGUCUGUAAGAGUGCAGGGCAGCUGGAACCUUAGGCAGCUCCUCUGUAUGCUACCGGCUCCACACCCUAACACUCUCCACCCUCUGCUCCAAACCAGUUCUUCUGCAGAGUGGUGAUGUUAGCUUCCCCAGCUCCUCUCCAAGUCUAGCUUUUUCUGUCCUUCUGGCUCCAAGGUGCUCUGUGUCUGUGUGUGUCUCUUGCGGUCGCACUAGUGUGGAAUUCUCGGGUGUCAAGG
B6: ENSMUSG00000031028.412|Tub (ssRNA)
RNA: GGGAGUUCUACAGUCCGACGAUCGCUUCGAUAUCCGCAUGCUACCUCAUCCCCUCUUCUUUUUGGUCCUUGGCUGGGUAGCAAAUUGGUGAGAAGAGCAGCCUAGUCUGUAAGAGUGCAGGGCAGCUGGAACCUUAGGCAGCUCCUCUGUAUGCUACCGGCUCCACACCCUAACACUCUCCACCCUCUGCUCCAAACCAGUUCUUCUGCAGAGUGGUGAUGUUAGCUUCCCCAGCUCCUCUCCAAGUCUAGCUUUUUCUGUCCUUCUGGCUCCAAGGUGCUCUGUGUCUGUGUGUGUGUGUCUCUCUUGCGGUCGCACUAGUGUGGAAUUCUCGGGUGUCAAGG
B7: ENSMUSG00000031028.415|Tub (ssRNA)
RNA: GGGAGUUCUACAGUCCGACGAUCGCUUCGAUAUCCGCAUGCUAUUGGUCCUUGGCUGGGUAGCAAAUUGGUGAGAAGAGCAGCCUAGUCUGUAAGAGUGCAGGGCAGCUGGAACCUUAGGCAGCUCCUCUGUAUGCUACCGGCUCCACACCCUAACACUCUCCACCCUCUGCUCCAAACCAGUUCUUCUGCAGAGUGGUGAUGUUAGCUUCCCCAGCUCCUCUCCAAGUCUAGCUUUUUCUGUCCUUCUGGCUCCAAGGUGCUCUGUGUCUGUGUGUGUGUGUCUGUCUGUGUGUGUGUGUGUCUCUUGCGGUCGCACUAGUGUGGAAUUCUCGGGUGUCAAGG
B8: ENSMUSG00000031028.414|Tub (ssRNA)
RNA: GGGAGUUCUACAGUCCGACGAUCGCUUCGAUAUCCGCAUGCUAUUCUUUUUGGUCCUUGGCUGGGUAGCAAAUUGGUGAGAAGAGCAGCCUAGUCUGUAAGAGUGCAGGGCAGCUGGAACCUUAGGCAGCUCCUCUGUAUGCUACCGGCUCCACACCCUAACACUCUCCACCCUCUGCUCCAAACCAGUUCUUCUGCAGAGUGGUGAUGUUAGCUUCCCCAGCUCCUCUCCAAGUCUAGCUUUUUCUGUCCUUCUGGCUCCAAGGUGCUCUGUGUCUGUGUGUGUGUGUCUGUCUGUGUGUGUCUCUUGCGGUCGCACUAGUGUGGAAUUCUCGGGUGUCAAGG
B9: ENSMUSG00000031028.413|Tub (ssRNA)
RNA: GGGAGUUCUACAGUCCGACGAUCGCUUCGAUAUCCGCAUGCUACCCCUCUUCUUUUUGGUCCUUGGCUGGGUAGCAAAUUGGUGAGAAGAGCAGCCUAGUCUGUAAGAGUGCAGGGCAGCUGGAACCUUAGGCAGCUCCUCUGUAUGCUACCGGCUCCACACCCUAACACUCUCCACCCUCUGCUCCAAACCAGUUCUUCUGCAGAGUGGUGAUGUUAGCUUCCCCAGCUCCUCUCCAAGUCUAGCUUUUUCUGUCCUUCUGGCUCCAAGGUGCUCUGUGUCUGUGUGUGUGUGUCUGUCUGUCUCUUGCGGUCGCACUAGUGUGGAAUUCUCGGGUGUCAAGG
B10: ENSMUSG00000031028.410|Tub (ssRNA)
RNA: GGGAGUUCUACAGUCCGACGAUCGCUUCGAUAUCCGCAUGCUAAGAUCCCUUACCCCUCAUCCCCUCUUCUUUUUGGUCCUUGGCUGGGUAGCAAAUUGGUGAGAAGAGCAGCCUAGUCUGUAAGAGUGCAGGGCAGCUGGAACCUUAGGCAGCUCCUCUGUAUGCUACCGGCUCCACACCCUAACACUCUCCACCCUCUGCUCCAAACCAGUUCUUCUGCAGAGUGGUGAUGUUAGCUUCCCCAGCUCCUCUCCAAGUCUAGCUUUUUCUGUCCUUCUGGCUCCAAGGUGCUCUGUGUCUGUCUCUUGCGGUCGCACUAGUGUGGAAUUCUCGGGUGUCAAGG
B11: ENSMUSG00000043670.304|Diras1 (ssRNA)
RNA: GGGAGUUCUACAGUCCGACGAUCGCUUCGAUAUCCGCAUGCUAGUCACAAAGAGACAGAGAAGCAGAAAGAAGGCUGAAGCCAGAUGACCAAGUAGGCCGGACCCCACUGUGUUCCCUUCUGUGUGCCAGGCACAGGGAGAGCCACAGCCUGAAGCCUGAGUCUGAGCAUAGCUGAGCCCUGACCUCUAGCCAGCCCAGGGCCCCCACAGCUGCCACCUGCUCCCAAGCCCCGGGAGUGGCUCCUGGCUGGACAGGGGGUCACAGCCCUUUCUCAGGGACACACCCUGAUAGCACAAUCUCUGCUCUUGCGGUCGCACUAGUGUGGAAUUCUCGGGUGUCAAGG
B12: ENSMUSG00000029636.41|Wasf3|31:35;229:235 (ssRNA)
RNA: GGGAGUUCUACAGUCCGACGAUCGCUUCGAUAUCCGCAUGCUACACAUCCUUCUGGAUUUGUUGAGUAUUUACACACAAAUACUUAAGUGCCACAGAACACAGCACACCGUGCUGCACACCAGGAAACUCGCAGUAUUAGUGCAUCACCCUGGAACAGCAUCUUGCUUCCCUCUCAGCCGUGAGAGUCCCCUCUCCUGUCCAUCCUGAUUUGGUGGGCUUGCCACGUAUCUGCGCAGCUGCCCCACGUCAGCUCUCUGCAAGAUCACUGGCACACACACUCAGUGAUGUCUUCCAACCAGUGGCUCUUGCGGUCGCACUAGUGUGGAAUUCUCGGGUGUCAAGG
B13: ENSMUSG00000029028.57|Lrrc47 (ssRNA)
RNA: GGGAGUUCUACAGUCCGACGAUCGCUUCGAUAUCCGCAUGCUAGUAGAUCUUUGUAGGUGUAGGUAUGCUGUAGGUAUCUGGGUGUGGGUAUGCUGUAGAUGUCUGUGUAGGUGUGGAUAUGCUGUAGGUAUCUGGGUGUGCUGUAGGUGUCUGUGUGGGUGUGGGUGUGCUGUGGGUGUCUGUGUGGGUGUGCUGUAGGUGUCUGUAGGUGUGGGUAUGCUGCAGGUGUGGGUGUGCUGUAGAUCUCUAUAGGUGUGGGUGUGCUGUAGGGGUCUGUGUGGGUAUAGGUGUGGGUGUGCUGUCUCUUGCGGUCGCACUAGUGUGGAAUUCUCGGGUGUCAAGG

What follows are binders tested against TDP-43 (Homo sapiens, UniProt Q13148 1-414) (assay: RNA Bind-n-Seq with designed 260-mer pool; 25 mM Tris-HCl, 150 mM KCl, 3 mM MgCl2, BSA (printed 500 mg/mL), 20 units/mL SUPERase IN; pH not stated; 500 nM RNA pool, 1 h, 4 C; TDP-43 5, 50, 500 nM; high values mean tight binding). Conditions: protein: recombinant; tags: SBP (GST cleaved off with PreScission; pGEX-GST-SBP).
TDP-43, sequence (Q13148 whole entry): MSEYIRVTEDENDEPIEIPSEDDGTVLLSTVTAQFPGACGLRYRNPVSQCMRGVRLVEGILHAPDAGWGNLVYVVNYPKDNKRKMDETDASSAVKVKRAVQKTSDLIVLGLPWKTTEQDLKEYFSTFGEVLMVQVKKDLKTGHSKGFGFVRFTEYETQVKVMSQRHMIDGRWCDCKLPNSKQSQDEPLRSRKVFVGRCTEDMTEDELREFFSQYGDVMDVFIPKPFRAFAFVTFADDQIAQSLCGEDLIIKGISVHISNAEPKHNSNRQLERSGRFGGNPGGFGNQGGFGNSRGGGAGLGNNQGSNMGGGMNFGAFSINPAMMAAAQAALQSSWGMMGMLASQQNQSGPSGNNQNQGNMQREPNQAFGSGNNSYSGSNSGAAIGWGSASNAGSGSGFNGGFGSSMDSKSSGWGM
Summary of the method: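 An in vitro-transcribed pool of 260-nt 3′ UTR oligos (500 nM) was incubated for 1 h at 4 °C with recombinant SBP-tagged TDP-43 at 5, 50 or 500 nM held on streptavidin beads. The buffer contained 25 mM Tris-HCl, 150 mM KCl, 3 mM MgCl2, BSA and SUPERase IN. Biotin-eluted bound RNA was sequenced, and binding, R, is each oligo's normalized read abundance in the bound sample over that in input.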

Row | Binder | binding signal
1 | B1 | 2.48 R (bound/input frequency ratio)
2 | B2 | 9.18 R (bound/input frequency ratio)
3 | B3 | 3.93 R (bound/input frequency ratio)
4 | B4 | 1.85 R (bound/input frequency ratio)
5 | B5 | 1.34 R (bound/input frequency ratio)
6 | B6 | 2.36 R (bound/input frequency ratio)
7 | B7 | 6.65 R (bound/input frequency ratio)
8 | B8 | 6.55 R (bound/input frequency ratio)
9 | B9 | 3.56 R (bound/input frequency ratio)
10 | B10 | 1.11 R (bound/input frequency ratio)
11 | B11 | 0.472 R (bound/input frequency ratio)
12 | B12 | 0.406 R (bound/input frequency ratio)
13 | B13 | 6.24 R (bound/input frequency ratio)
